These results are taken from PubChem BioAssay.

A short description of assay [1]: yeast TOR pathway RPL19A-GFP modulators, primary screen, cell-based, S. cerevisiae, multiplex flow cytometry (AID 1862; in the data active = percent of DMSO control GFP below about 86%;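 note: lower values mimic rapamycin by blocking the RPL19A rise seen in DMSO cells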). To be noted: S. cerevisiae RPL19A-GFP strain, flow cytometry fluorescence, 3 h; at 10 µM; stronger effect = lower value. In general terms: A flow cytometer gives signals particle by particle.
A short description of assay [2]: modulators of MEP2-GFP levels in yeast, primary screen, S. cerevisiae, multiplex flow cytometry (AID 1867;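 active = GFP response, as percent of the DMSO control, above the screen-wide mean plus 3 SD, about 139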;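 note: median GFP channel fluorescence of barcode-gated MEP2-GFP cells measured by flow cytometry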). As to conditions: S. cerevisiae MEP2-GFP strain, 3 h, at 10 µM, stronger effect = higher value, 100% means same as DMSO wells.
Assay [3] is described as follows: modulators of CIT2-GFP expression in yeast, primary screen, S. cerevisiae, GFP fusion, multiplex flow cytometry (AID 1870;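 active = percent response above a set limit, the screen-wide mean plus 3 SD, cut at about 130% in these data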;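 note: barcoded CIT2-GFP strain pooled with four other GFP strains with rapamycin as positive control; median GFP fluorescence per well over plate mean of DMSO wells so 100% = DMSO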). As to conditions: 3 h, at 10 µM, stronger effect = higher value.
A short description of assay [4]: modulators of LAP4-GFP expression in yeast, primary screen, S. cerevisiae, multiplex flow cytometry (AID 1873;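 active = GFP signal, as percent of the solvent control, above the screen mean plus 3 SD, about 149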). As to conditions: 3 h, at 10 µM, stronger effect = higher value.
Assay [5] is described as follows: modulators of AGP1-GFP expression in yeast TOR pathway, primary screen, cell-based, multiplex flow cytometry, S. cerevisiae (AID 1887;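 active = GFP signal above the screen-wide mean plus 3 SD, that is over about 124.5% of the solvent control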;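 note: AGP1-GFP fusion strain of S. cerevisiae within a five-strain barcoded multiplex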). To be noted: 3 h, at 10 µM, stronger effect = higher value.
Assay [6] is described as follows: inhibitors of CD8+ T cell-vesicle binding, pilot screen, LFA-1/ICAM-1 modulator project, MLPCN validation set, flow cytometry (AID 2523;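 active = response below a set limit, under 55% cells CD8-positive and vesicle-bound, and CD8 cells' 90th-percentile brightness under 279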;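 for vesicle binding response: mean PE anti-B7-1 fluorescence of CD8+ cells relative to row control; 100% = QL9-loaded vesicles with DMSO vehicle in the same plate row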). As to conditions: 2C mouse CD8+ T cells, at 7 µM, stronger effect = lower value; double positive events: measured here: CD8+/vesicle+ event percentage.
Assay [7] addresses Integrin beta-1 (Homo sapiens) + Integrin alpha-4 (Homo sapiens) (UniProt P13612+P05556). As to the kind of experiment: inhibition of HUTS-21 binding to VLA-4, pilot screen, VLA-4 allosteric modulator project, U937 cells, HUTS-21 mAb, flow cytometry, validation set (AID 2674;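 active = inhibition above 50%, about 3 SD of the validation set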;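 note: antibody binding induced by the VLA-4 ligand LDV present at three times its Kd; 0% = LDV ligand with antibody and no compound and 100% = antibody without LDV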). As to conditions: HUTS-21 LIBS mAb binding, at 6.7 µM, stronger effect = higher value, binding induced by LDV ligand.

Assay [8] in a line: superoxide lowering in aged yeast cells, pilot screen, validation compound set (AID 2706;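 active = superoxide response below 65% of plate, a cut near 3 SD across the whole screen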;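 note: yeast exposed to compound for one week at 30 degrees C before staining; 100% = mean of all compound wells on the same plate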). As to conditions: S. cerevisiae aging, superoxide DHE fluorescence; at 10 µM; stronger effect = lower value.
Assay [9] deals with Beta-adrenergic receptor kinase 1 (Homo sapiens) (UniProt P25098). As to the kind of experiment: GRK2 binders displacing RNA aptamer, biochemical, validation, human GRK2, bead flow cytometry (AID 488806;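 active = aptamer binding inhibition above 30%, about 3 SD of noise from non-fluorescent compounds; inactive = inhibition at or below 30%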). As to conditions: bead-bound GRK2, FAM-aptamer displacement, at 10 µM, stronger effect = higher value.
The target of assay [10] is Beta-2 adrenergic receptor (Homo sapiens) (UniProt P07550). The experiment in a line: beta2AR agonists driving receptor internalization, pilot screen, cell-based, FAP fluorogen, flow cytometry, validation set (AID 504459;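 active = percent response above 42, roughly 3 SD of non-fluorescent test compounds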;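 note: agonist-driven loss of surface beta2AR via internalization measured by FAP dye flow cytometry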). To be noted: Am2.2-beta2AR cells, FAP surface receptor flow cytometry; at 10 µM; stronger effect = higher value.
Assay [11] concerns the target AP-2 complex subunit beta (Homo sapiens) (UniProt P63010). The experiment in a line: inhibitors of arrestin peptide binding to AP2, pilot screen, biochemical, validation set, GST-AP2 beads, flow cytometry (AID 504541).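 Note: AP2 carries R879A mutation and is captured from E. coli lysate; bead-bound FITC arrestin peptide fluorescence measuring arrestin peptide binding to AP2; 0% = DMSO wells and 100% = excess unlabeled arrestin peptide control.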 As to conditions: FITC arrestin peptide, at 10 µM, stronger effect = higher value, AP2 beta2 appendage fragment, R879A mutant.
Assay [12] can be described thus: yeast V-ATPase proton transport modulators, S. cerevisiae, pHLuorin, HTS validation (AID 504600; in the data active = response above about 15%;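 note: plate controls were DMSO for no effect and reference compound for full effect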). To be noted: S. cerevisiae pHLuorin cytosolic pH, at 10 µM, stronger effect = higher value.
In assay [13] the test system is anti-desmoglein-3 scFv antibody binding to human DSG3. The experiment in a line: inhibitors of anti-DSG3 scFv binding to DSG3, pilot screen, biochemical, validation compound set, bead-based, flow cytometry (AID 588368;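 active = binding below the plate cutoff, the plate median minus 3 SD, with a reading above zero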;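 note: signal is the median channel fluorescence of bead-bound GFP antibody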). As to conditions: Protein G beads, DSG3-Fc, scFv-GFP binding, at 10 µM, stronger effect = lower value.
The nature of assay [14]: inhibitors of fungal efflux pumps CDR1, CDR2, MDR1, pilot screen, validation compound set, multiplex, phenotypic (AID 588506;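 active = efflux inhibition above 0.42, the validation set average plus 4 SD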;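 note: Nile Red retained in cells so higher fluorescence means more efflux inhibition; 0 = negative control wells and 1 = enniatin B 25 µM full block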). To be noted: S. cerevisiae pump-expressing triplex, Nile Red efflux flow cytometry; at 10 µM; stronger effect = higher value; the pumps come from Candida albicans.
The target in assay [15] is ATP-binding cassette sub-family B member 6 (Homo sapiens) (UniProt Q9NP58). As to the kind of experiment: ABCB6 transporter inhibitors, pilot screen, K562-ABCB6 cells, flow cytometry, validation set (AID 588550;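 active = inhibition above the screen-wide mean plus 3 SD, about 51%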;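 note: 0% = DMSO wells and 100% = benzethonium chloride 70 µM positive control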). As to conditions: K562-ABCB6 porphyrin accumulation, 1 h, at 10 µM, stronger effect = higher value.
Assay [16] in a line: promoters of myeloid differentiation in arrested cells, primary screen, cell-based, GFP/MAC1 double positive, flow cytometry, validation set (AID 588685;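 active = differentiation response of at least 50%, scaled between solvent and reference control, from cells with both markers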;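 note: compound exposure lasts four days before antibody staining and flow analysis; 0% = DMSO wells and 100% = 5 µM fulvestrant positive control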). As to conditions: ER-HoxA9 marrow cells, stronger effect = higher value, normalized: vehicle 0, fulvestrant 100.

The structures appear in SMILES notation. Results filed as inconclusive are left out. The source made the active and inactive calls.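 Rule for the calls, unless noted: active = inhibition above 54%, about 3 SD of non-fluorescent compounds; inactive = the rest.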

Beta-adrenergic receptor kinase 1 (Homo sapiens), sequence (P25098 whole entry, looked up): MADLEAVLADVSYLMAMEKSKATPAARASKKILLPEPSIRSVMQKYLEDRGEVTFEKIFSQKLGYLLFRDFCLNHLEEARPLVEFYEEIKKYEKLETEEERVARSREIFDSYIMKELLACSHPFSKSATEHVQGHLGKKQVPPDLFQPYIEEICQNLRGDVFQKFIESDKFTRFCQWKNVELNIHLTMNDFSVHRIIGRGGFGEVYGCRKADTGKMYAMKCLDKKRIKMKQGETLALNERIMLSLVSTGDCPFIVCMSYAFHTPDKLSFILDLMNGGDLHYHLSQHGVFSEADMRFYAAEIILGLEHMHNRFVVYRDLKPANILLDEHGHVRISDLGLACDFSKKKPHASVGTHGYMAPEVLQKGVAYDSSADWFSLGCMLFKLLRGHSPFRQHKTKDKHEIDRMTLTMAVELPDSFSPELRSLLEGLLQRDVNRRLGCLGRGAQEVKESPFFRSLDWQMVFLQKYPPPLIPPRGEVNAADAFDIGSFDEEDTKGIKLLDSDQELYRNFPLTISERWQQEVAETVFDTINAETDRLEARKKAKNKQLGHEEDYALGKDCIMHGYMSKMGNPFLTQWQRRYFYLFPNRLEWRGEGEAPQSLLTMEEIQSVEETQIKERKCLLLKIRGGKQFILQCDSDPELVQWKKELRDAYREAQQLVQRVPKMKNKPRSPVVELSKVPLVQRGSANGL
ATP-binding cassette sub-family B member 6 (Homo sapiens), sequence (Q9NP58 whole entry, looked up): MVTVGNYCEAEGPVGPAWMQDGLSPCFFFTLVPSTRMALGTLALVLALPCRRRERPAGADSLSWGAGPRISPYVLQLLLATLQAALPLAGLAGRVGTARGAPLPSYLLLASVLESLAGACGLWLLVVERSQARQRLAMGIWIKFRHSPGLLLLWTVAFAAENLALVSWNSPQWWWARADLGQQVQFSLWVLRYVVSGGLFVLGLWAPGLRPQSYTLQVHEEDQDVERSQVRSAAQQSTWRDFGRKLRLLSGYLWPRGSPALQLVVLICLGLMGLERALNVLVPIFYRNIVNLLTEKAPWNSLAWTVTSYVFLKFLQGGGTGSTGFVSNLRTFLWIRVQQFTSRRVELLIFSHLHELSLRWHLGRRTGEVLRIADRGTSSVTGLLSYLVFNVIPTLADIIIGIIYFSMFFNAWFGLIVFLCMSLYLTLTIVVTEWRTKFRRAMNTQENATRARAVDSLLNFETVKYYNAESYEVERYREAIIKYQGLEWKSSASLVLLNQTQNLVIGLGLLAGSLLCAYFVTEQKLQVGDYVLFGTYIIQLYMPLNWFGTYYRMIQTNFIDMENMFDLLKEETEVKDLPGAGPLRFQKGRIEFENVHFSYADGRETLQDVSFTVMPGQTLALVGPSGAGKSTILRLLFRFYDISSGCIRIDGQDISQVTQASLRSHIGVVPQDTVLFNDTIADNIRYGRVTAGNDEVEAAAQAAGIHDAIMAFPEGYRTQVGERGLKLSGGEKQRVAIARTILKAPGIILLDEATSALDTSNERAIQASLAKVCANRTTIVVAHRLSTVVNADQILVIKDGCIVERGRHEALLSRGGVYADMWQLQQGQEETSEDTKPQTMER
Integrin beta-1 (Homo sapiens) + Integrin alpha-4 (Homo sapiens), sequence (P05556 whole entry, looked up): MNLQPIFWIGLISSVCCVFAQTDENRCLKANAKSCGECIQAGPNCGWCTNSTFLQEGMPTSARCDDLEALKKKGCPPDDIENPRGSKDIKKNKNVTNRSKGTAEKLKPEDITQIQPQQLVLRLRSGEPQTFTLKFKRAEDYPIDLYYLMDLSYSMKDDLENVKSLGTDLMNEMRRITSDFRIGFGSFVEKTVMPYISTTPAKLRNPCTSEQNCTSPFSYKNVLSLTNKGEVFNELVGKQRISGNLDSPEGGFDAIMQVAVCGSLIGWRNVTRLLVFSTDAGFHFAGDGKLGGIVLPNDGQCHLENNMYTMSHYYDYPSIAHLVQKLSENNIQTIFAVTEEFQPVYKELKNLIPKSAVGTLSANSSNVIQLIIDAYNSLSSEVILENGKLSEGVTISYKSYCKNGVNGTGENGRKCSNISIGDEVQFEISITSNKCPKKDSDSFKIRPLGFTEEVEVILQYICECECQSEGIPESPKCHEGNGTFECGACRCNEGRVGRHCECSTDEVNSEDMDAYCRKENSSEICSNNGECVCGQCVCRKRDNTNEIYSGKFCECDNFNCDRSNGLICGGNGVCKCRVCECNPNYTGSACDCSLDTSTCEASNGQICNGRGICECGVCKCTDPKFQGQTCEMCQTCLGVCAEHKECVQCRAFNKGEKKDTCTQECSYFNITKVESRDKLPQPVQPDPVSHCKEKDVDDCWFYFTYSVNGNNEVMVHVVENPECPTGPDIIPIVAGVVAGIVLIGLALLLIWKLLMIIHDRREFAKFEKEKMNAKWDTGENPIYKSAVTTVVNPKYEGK
Integrin beta-1 (Homo sapiens) + Integrin alpha-4 (Homo sapiens), sequence (P13612 whole entry, looked up): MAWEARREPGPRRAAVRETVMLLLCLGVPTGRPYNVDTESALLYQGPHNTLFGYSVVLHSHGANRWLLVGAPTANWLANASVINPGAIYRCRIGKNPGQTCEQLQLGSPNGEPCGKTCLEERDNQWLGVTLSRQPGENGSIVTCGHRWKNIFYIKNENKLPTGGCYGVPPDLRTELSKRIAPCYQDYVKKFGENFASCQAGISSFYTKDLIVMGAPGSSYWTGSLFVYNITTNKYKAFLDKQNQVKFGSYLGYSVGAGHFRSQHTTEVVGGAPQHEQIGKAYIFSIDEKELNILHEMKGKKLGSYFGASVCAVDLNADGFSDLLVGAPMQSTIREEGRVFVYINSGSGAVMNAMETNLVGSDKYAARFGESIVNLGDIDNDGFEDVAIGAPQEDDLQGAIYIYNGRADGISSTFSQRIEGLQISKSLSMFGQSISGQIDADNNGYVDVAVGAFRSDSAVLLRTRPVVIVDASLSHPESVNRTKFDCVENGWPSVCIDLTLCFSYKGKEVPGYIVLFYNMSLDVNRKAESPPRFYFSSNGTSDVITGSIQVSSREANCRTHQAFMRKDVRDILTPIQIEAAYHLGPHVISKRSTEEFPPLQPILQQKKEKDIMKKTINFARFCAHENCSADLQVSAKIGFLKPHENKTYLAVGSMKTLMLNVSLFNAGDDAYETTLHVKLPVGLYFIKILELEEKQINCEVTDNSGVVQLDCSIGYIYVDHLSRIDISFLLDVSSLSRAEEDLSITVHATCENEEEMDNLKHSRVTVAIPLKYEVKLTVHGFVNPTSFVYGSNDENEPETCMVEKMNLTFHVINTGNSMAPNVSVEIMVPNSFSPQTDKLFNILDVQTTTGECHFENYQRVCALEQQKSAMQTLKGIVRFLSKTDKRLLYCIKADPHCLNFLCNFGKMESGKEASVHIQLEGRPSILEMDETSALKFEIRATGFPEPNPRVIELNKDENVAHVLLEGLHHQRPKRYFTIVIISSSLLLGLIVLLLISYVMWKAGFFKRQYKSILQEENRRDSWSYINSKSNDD
AP-2 complex subunit beta (Homo sapiens), sequence (P63010 whole entry, looked up, the tested form may be a part, one chain of several): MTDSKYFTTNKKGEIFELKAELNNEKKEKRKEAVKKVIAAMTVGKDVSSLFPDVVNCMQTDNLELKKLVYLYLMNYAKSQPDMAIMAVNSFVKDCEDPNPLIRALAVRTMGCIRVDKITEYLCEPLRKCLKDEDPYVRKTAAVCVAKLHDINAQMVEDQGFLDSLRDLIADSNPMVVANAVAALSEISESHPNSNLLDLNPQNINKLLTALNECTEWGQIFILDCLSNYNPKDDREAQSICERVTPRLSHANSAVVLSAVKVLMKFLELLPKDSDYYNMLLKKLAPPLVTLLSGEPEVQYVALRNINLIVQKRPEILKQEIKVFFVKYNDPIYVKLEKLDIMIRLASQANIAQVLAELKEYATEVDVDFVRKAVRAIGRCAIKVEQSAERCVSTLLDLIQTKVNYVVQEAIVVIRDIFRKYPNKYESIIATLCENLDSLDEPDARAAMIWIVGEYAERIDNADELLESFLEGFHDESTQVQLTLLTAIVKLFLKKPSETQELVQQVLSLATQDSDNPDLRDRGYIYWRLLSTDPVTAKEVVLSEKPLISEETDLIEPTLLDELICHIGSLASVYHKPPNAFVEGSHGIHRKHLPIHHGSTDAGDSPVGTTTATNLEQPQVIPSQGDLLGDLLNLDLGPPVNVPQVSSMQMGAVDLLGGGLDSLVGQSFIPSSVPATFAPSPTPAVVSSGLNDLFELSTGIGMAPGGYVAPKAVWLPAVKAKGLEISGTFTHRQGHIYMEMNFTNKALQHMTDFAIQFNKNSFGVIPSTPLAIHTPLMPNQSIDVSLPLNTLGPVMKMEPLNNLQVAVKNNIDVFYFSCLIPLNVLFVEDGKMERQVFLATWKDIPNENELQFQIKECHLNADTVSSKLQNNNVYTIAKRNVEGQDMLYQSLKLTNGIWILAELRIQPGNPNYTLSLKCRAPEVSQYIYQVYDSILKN
Beta-2 adrenergic receptor (Homo sapiens), sequence (P07550 whole entry, looked up): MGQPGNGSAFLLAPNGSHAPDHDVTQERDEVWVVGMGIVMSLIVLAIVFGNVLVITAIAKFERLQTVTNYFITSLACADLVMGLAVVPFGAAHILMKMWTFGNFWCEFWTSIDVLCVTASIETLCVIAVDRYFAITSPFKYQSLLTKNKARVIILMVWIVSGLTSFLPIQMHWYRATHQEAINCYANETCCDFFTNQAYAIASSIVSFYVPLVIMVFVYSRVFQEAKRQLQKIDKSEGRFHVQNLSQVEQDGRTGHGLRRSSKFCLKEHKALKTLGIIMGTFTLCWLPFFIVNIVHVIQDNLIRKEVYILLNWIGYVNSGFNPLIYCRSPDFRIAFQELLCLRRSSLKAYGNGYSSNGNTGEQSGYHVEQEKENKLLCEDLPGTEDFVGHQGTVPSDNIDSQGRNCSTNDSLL

For orientation: inhibition means the drop in the measured response relative to a control, in per cent. Take `COc1ccccc1OCC(O)COC(N)=O` (stereo not given): in [1], the percent of DMSO control GFP is 93.3% (inactive). Also, the results for the GFP response vs DMSO in assay [2] and in [4] were 131% (inactive) and 82% (inactive), respectively. The percent response of DMSO control in assay [3] was 97.9% (inactive). Also, the GFP response, % of DMSO in [5] is 84.5% (inactive). The compound further had a double positive events in assay [6] of 62.5%. The vesicle binding response in assay [6] was 133% (inactive). Besides, the inhibition in assay [7] was 11.3% (inactive); in assay [11], -1.32% (inactive); in [15] it was 9% (inactive). Further, the superoxide response (% of plate) in assay [8] was 101% (inactive). In assay [9], the aptamer binding inhibition was 1% (inactive). Further, the response was 1.55% (inactive) in assay [10] and -1.8% (inactive) in assay [12]. The binding (% of control) in [13] was 101% (inactive). For the same compound, the efflux inhibition (fraction of control) in [14] was 0.01 (inactive). The differentiation response in [16] is 3.28% (inactive).
As for `O=C(CCCN1C(=O)/C(=C\c2cccs2)SC1=S)Nc1ccccn1`, the percent of DMSO control GFP in [1] was 103% (inactive). Further, the values for the GFP response vs DMSO in assay [2] and in [4] were 99.7% (inactive) and 99.1% (inactive), respectively. In addition, the percent response of DMSO control in assay [3] is 92.4% (inactive). Besides, in assay [5], the GFP response, % of DMSO is 96.8% (inactive). The compound also showed a double positive events in assay [6] of 61.7%. The vesicle binding response in assay [6] is 154% (inactive). Also, the inhibition in assay [7] was -2.43% (inactive); in [11], -9.99% (inactive); in assay [15], -5% (inactive). Moreover, the superoxide response (% of plate) in assay [8] is 115% (inactive). Besides, the aptamer binding inhibition in assay [9] was 2% (inactive). For the same compound, the response in assay [10] is -9.49% (inactive); in assay [12], -5.78% (inactive). In addition, in assay [13], the binding (% of control) is 94% (inactive). Moreover, the efflux inhibition (fraction of control) in [14] was 0.35 (inactive). In addition, the differentiation response in [16] is -7.5% (inactive).
Take `COc1ccc(-c2csc(-c3cccnc3)n2)cc1C`: in assay [1], the percent of DMSO control GFP was 98.2% (inactive). Further, the GFP response vs DMSO in [2] is 111% (inactive); in [4], 95.7% (inactive). Further, the percent response of DMSO control in assay [3] is 91% (inactive). For the same compound, the GFP response, % of DMSO in assay [5] was 84.4% (inactive). The same compound had a double positive events in assay [6] of 59.8%. In [6], the vesicle binding response was 170% (inactive). The inhibition in [7] is 0.94% (inactive); in assay [11], 7.91% (inactive); in assay [15], 3% (inactive). In assay [8], the superoxide response (% of plate) is 102% (inactive). The aptamer binding inhibition in [9] is 4% (inactive). Moreover, the figures for the response in assay [10] and in assay [12] were 3.47% (inactive) and -1.19% (inactive), respectively. Moreover, the binding (% of control) in assay [13] is 102% (inactive). In assay [14], the efflux inhibition (fraction of control) is 0.12 (inactive). Besides, the differentiation response in [16] is 4% (inactive).
As for `O=C(NCc1ccco1)/C(=C\C=C\c1ccccc1)NC(=O)c1ccccc1Br`, in assay [1], the percent of DMSO control GFP was 108% (inactive). For the same compound, the results for the GFP response vs DMSO in [2] and in assay [4] were 107% (inactive) and 110% (inactive), respectively. Further, the percent response of DMSO control in [3] was 110% (inactive). For the same compound, the GFP response, % of DMSO in assay [5] is 106% (inactive). Moreover, the double positive events in [6] was 60.6%. Further, in [6], the vesicle binding response was 139% (inactive). In addition, the inhibition in assay [7] was -14.5% (inactive); in assay [11], 5.44% (inactive); in [15] it was -4% (inactive). Besides, the superoxide response (% of plate) in assay [8] is 95.8% (inactive). The aptamer binding inhibition in assay [9] is 0% (inactive). Moreover, the response was 12.9% (inactive) in assay [10] and 1.56% (inactive) in assay [12]. Besides, the binding (% of control) in assay [13] was 104% (inactive). The efflux inhibition (fraction of control) in assay [14] is -0.045 (inactive). Further, the differentiation response in [16] is -3.11% (inactive).
Consider `Cc1ccc2occ(C(=O)c3ccco3)c(=O)c2c1`, for which the percent of DMSO control GFP in assay [1] was 101% (inactive). Also, the values for the GFP response vs DMSO in [2] and in assay [4] were 101% (inactive) and 85.9% (inactive), respectively. Further, the percent response of DMSO control in [3] was 89.5% (inactive). Moreover, the GFP response, % of DMSO in assay [5] is 86.1% (inactive). In [6], this compound gave a double positive events of 60.6%. In assay [6], the vesicle binding response is 99.1% (inactive). Further, the inhibition was 6.85% (inactive) in assay [7], -6.83% (inactive) in [11] and 1% (inactive) in assay [15]. For the same compound, in assay [8], the superoxide response (% of plate) is 104% (inactive). Besides, the aptamer binding inhibition in [9] was 2% (inactive). Moreover, the response in assay [10] is -3.74% (inactive); in assay [12], 0.29% (inactive). Also, the binding (% of control) in assay [13] was 99.7% (inactive). Also, the efflux inhibition (fraction of control) in assay [14] was -0.31 (inactive). For the same compound, the differentiation response in [16] was 0% (inactive).
